# Measured values as given in the supplement of paper PMC4466140.
# Tests used:
# Experiment in all cases: SPOT peptide array binding signal intensity (averaged, normalized) (arbitrary units (background-subtracted, floor 0; scale differs between SH3 domains)); higher = stronger binding of the SH3 domain to the peptide
# AgAbp1 = target: AgAbp1
# Description: (§1)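 GST-tagged SH3 domains from S. cerevisiae (Sc), A. gossypii (Ag), C. albicans (Ca) and S. pombe (Sp) were incubated at 10 ug/ml overnight at 4 C on cellulose SPOT membranes carrying 292 synthetic 15-mer peptides mined from the S. cerevisiae proteome (cysteines replaced by serines). Binding was detected with anti-GST antibody, HRP secondary and chemiluminescence, quantified with Genespotter, and reported as normalized spot intensities averaged over biological replicates.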
# AgBbc1 = target: AgBbc1
# Description: as §1
# AgBem1-D1 = target: AgBem1-D1
# Description: as §1
# AgBzz1-D1 = target: AgBzz1-D1
# Description: as §1
# AgBzz1-D2 = target: AgBzz1-D2
# Description: as §1
# AgCyk3 = target: AgCyk3
# Description: as §1
# AgFus1 = target: AgFus1
# Description: as §1
# AgHof1 = target: AgHof1
# Description: as §1
# AgHse1 = target: AgHse1
# Description: as §1
# AgLsb1 = target: AgLsb1
# Description: as §1
# AgLsb4 = target: AgLsb4
# Description: as §1
# AgMyo5 = target: AgMyo5
# Description: as §1
# AgNbp2 = target: AgNbp2
# Description: as §1
# AgRvs167 = target: AgRvs167
# Description: as §1
# AgSho1 = target: AgSho1
# Description: as §1
# AgSla1-D1-D2 = target: AgSla1-D1-D2
# Description: as §1
# AgSla1-D3 = target: AgSla1-D3
# Description: as §1
# CaAbp1-D1 = target: CaAbp1-D1
# Description: as §1
# CaAbp1-D2 = target: CaAbp1-D2
# Description: as §1
# CaBbc1 = target: CaBbc1
# Description: as §1
# CaBem1-D1 = target: CaBem1-D1
# Description: as §1
# CaBzz1-D1 = target: CaBzz1-D1
# Description: as §1
# CaBzz1-D2 = target: CaBzz1-D2
# Description: as §1
# CaCyk3 = target: CaCyk3
# Description: as §1
# CaFus1 = target: CaFus1
# Description: as §1
# CaHof1 = target: CaHof1
# Description: as §1
# CaHse1 = target: CaHse1
# Description: as §1
# CaLsb1 = target: CaLsb1
# Description: as §1
# CaLsb4 = target: CaLsb4
# Description: as §1
# CaMyo5 = target: CaMyo5
# Description: as §1
# CaNbp2 = target: CaNbp2
# Description: as §1
# CaRvs167 = target: CaRvs167
# Description: as §1
# CaRvs167-3 = target: CaRvs167-3
# Description: as §1
# CaSho1 = target: CaSho1
# Description: as §1
# CaSla1-D1-D2 = target: CaSla1-D1-D2
# Description: as §1
# CaSla1-D3 = target: CaSla1-D3
# Description: as §1
# ScAbp1 = target: ScAbp1
# Description: as §1
# ScBbc1 = target: ScBbc1
# Description: as §1
# ScBem1-D1 = target: ScBem1-D1
# Description: as §1
# ScBzz1-D1 = target: ScBzz1-D1
# Description: as §1
# ScBzz1-D2 = target: ScBzz1-D2
# Description: as §1
# ScCyk3 = target: ScCyk3
# Description: as §1
# ScFus1 = target: ScFus1
# Description: as §1
# ScHof1 = target: ScHof1
# Description: as §1
# ScHse1 = target: ScHse1
# Description: as §1
# ScLsb1 = target: ScLsb1
# Description: as §1
# ScLsb2 = target: ScLsb2
# Description: as §1
# ScLsb3 = target: ScLsb3
# Description: as §1
# ScLsb4 = target: ScLsb4
# Description: as §1
# ScMyo3 = target: ScMyo3
# Description: as §1
# ScMyo5 = target: ScMyo5
# Description: as §1
# ScNbp2 = target: ScNbp2
# Description: as §1
# ScPex13 = target: ScPex13
# Description: as §1
# ScRvs167 = target: ScRvs167
# Description: as §1
# ScSho1 = target: ScSho1
# Description: as §1
# ScSla1-D1-D2 = target: ScSla1-D1-D2
# Description: as §1
# ScSla1-D3 = target: ScSla1-D3
# Description: as §1
# SpAbp1-D1 = target: SpAbp1-D1
# Description: as §1
# SpBbc1 = target: SpBbc1
# Description: as §1
# SpBzz1-D1 = target: SpBzz1-D1
# Description: as §1
# SpBzz1-D2 = target: SpBzz1-D2
# Description: as §1
# SpCyk3 = target: SpCyk3
# Description: as §1
# SpHof1 = target: SpHof1
# Description: as §1
# SpHof1-2 = target: SpHof1-2
# Description: as §1
# SpHof1-3 = target: SpHof1-3
# Description: as §1
# SpHse1 = target: SpHse1
# Description: as §1
# SpLsb1 = target: SpLsb1
# Description: as §1
# SpLsb4 = target: SpLsb4
# Description: as §1
# SpMyo1 = target: SpMyo1
# Description: as §1
# SpNbp2 = target: SpNbp2
# Description: as §1
# SpPex13 = target: SpPex13
# Description: as §1
# SpRvs167 = target: SpRvs167
# Description: as §1
# SpSla1-D1-D2 = target: SpSla1-D1-D2
# Description: as §1
# SpSla1-D3 = target: SpSla1-D3
# Description: as §1
binder,measurement,setting,value
SKAKRPKFLLDLQIK,SPOT peptide array binding signal intensity,AgAbp1,32.5
same,SPOT peptide array binding signal intensity,AgBbc1,2
same,SPOT peptide array binding signal intensity,AgBem1-D1,60
same,SPOT peptide array binding signal intensity,AgBzz1-D1,38
same,SPOT peptide array binding signal intensity,AgBzz1-D2,29.5
same,SPOT peptide array binding signal intensity,AgCyk3,10
same,SPOT peptide array binding signal intensity,AgFus1,152
same,SPOT peptide array binding signal intensity,AgHof1,16.5
same,SPOT peptide array binding signal intensity,AgHse1,154
same,SPOT peptide array binding signal intensity,AgLsb1,2.75
same,SPOT peptide array binding signal intensity,AgLsb4,16
same,SPOT peptide array binding signal intensity,AgMyo5,0.25
same,SPOT peptide array binding signal intensity,AgNbp2,11
same,SPOT peptide array binding signal intensity,AgRvs167,3.33
same,SPOT peptide array binding signal intensity,AgSho1,15
same,SPOT peptide array binding signal intensity,AgSla1-D1-D2,214
same,SPOT peptide array binding signal intensity,AgSla1-D3,5.5
same,SPOT peptide array binding signal intensity,CaAbp1-D1,502
same,SPOT peptide array binding signal intensity,CaAbp1-D2,337
same,SPOT peptide array binding signal intensity,CaBbc1,80.8
same,SPOT peptide array binding signal intensity,CaBem1-D1,13.5
same,SPOT peptide array binding signal intensity,CaBzz1-D1,110
same,SPOT peptide array binding signal intensity,CaBzz1-D2,127
same,SPOT peptide array binding signal intensity,CaCyk3,19
same,SPOT peptide array binding signal intensity,CaFus1,510
same,SPOT peptide array binding signal intensity,CaHof1,0.5
same,SPOT peptide array binding signal intensity,CaHse1,≤ 0
same,SPOT peptide array binding signal intensity,CaLsb1,≤ 0
same,SPOT peptide array binding signal intensity,CaLsb4,3.5
same,SPOT peptide array binding signal intensity,CaMyo5,2
same,SPOT peptide array binding signal intensity,CaNbp2,72
same,SPOT peptide array binding signal intensity,CaRvs167,1.67
same,SPOT peptide array binding signal intensity,CaRvs167-3,40.8
same,SPOT peptide array binding signal intensity,CaSho1,148
same,SPOT peptide array binding signal intensity,CaSla1-D1-D2,11
same,SPOT peptide array binding signal intensity,CaSla1-D3,≤ 0
same,SPOT peptide array binding signal intensity,ScAbp1,19
same,SPOT peptide array binding signal intensity,ScBbc1,3.5
same,SPOT peptide array binding signal intensity,ScBem1-D1,9
same,SPOT peptide array binding signal intensity,ScBzz1-D1,33
same,SPOT peptide array binding signal intensity,ScBzz1-D2,24
same,SPOT peptide array binding signal intensity,ScCyk3,51
same,SPOT peptide array binding signal intensity,ScFus1,268
same,SPOT peptide array binding signal intensity,ScHof1,≤ 0
same,SPOT peptide array binding signal intensity,ScHse1,486
same,SPOT peptide array binding signal intensity,ScLsb1,≤ 0
same,SPOT peptide array binding signal intensity,ScLsb2,≤ 0
same,SPOT peptide array binding signal intensity,ScLsb3,6
same,SPOT peptide array binding signal intensity,ScLsb4,2
same,SPOT peptide array binding signal intensity,ScMyo3,1.5
same,SPOT peptide array binding signal intensity,ScMyo5,1
same,SPOT peptide array binding signal intensity,ScNbp2,62
same,SPOT peptide array binding signal intensity,ScPex13,4.25
same,SPOT peptide array binding signal intensity,ScRvs167,1.67
same,SPOT peptide array binding signal intensity,ScSho1,398
same,SPOT peptide array binding signal intensity,ScSla1-D1-D2,27
same,SPOT peptide array binding signal intensity,ScSla1-D3,5
same,SPOT peptide array binding signal intensity,SpAbp1-D1,171
same,SPOT peptide array binding signal intensity,SpBbc1,1.75
same,SPOT peptide array binding signal intensity,SpBzz1-D1,346
same,SPOT peptide array binding signal intensity,SpBzz1-D2,0.5
same,SPOT peptide array binding signal intensity,SpCyk3,14.5
same,SPOT peptide array binding signal intensity,SpHof1,25.2
same,SPOT peptide array binding signal intensity,SpHof1-2,5
same,SPOT peptide array binding signal intensity,SpHof1-3,386
same,SPOT peptide array binding signal intensity,SpHse1,119
same,SPOT peptide array binding signal intensity,SpLsb1,1
same,SPOT peptide array binding signal intensity,SpLsb4,≤ 0
same,SPOT peptide array binding signal intensity,SpMyo1,≤ 0
same,SPOT peptide array binding signal intensity,SpNbp2,33.5
same,SPOT peptide array binding signal intensity,SpPex13,2.5
same,SPOT peptide array binding signal intensity,SpRvs167,≤ 0
same,SPOT peptide array binding signal intensity,SpSla1-D1-D2,3
same,SPOT peptide array binding signal intensity,SpSla1-D3,3
QRKSLRRPTLSKPAV,SPOT peptide array binding signal intensity,AgAbp1,32
same,SPOT peptide array binding signal intensity,AgBbc1,108
same,SPOT peptide array binding signal intensity,AgBem1-D1,210
same,SPOT peptide array binding signal intensity,AgBzz1-D1,40.5
same,SPOT peptide array binding signal intensity,AgBzz1-D2,42
same,SPOT peptide array binding signal intensity,AgCyk3,1
same,SPOT peptide array binding signal intensity,AgFus1,336
same,SPOT peptide array binding signal intensity,AgHof1,66
same,SPOT peptide array binding signal intensity,AgHse1,244
same,SPOT peptide array binding signal intensity,AgLsb1,4.25
same,SPOT peptide array binding signal intensity,AgLsb4,17
same,SPOT peptide array binding signal intensity,AgMyo5,1.5
same,SPOT peptide array binding signal intensity,AgNbp2,108
same,SPOT peptide array binding signal intensity,AgRvs167,1.67
same,SPOT peptide array binding signal intensity,AgSho1,10
same,SPOT peptide array binding signal intensity,AgSla1-D1-D2,14
same,SPOT peptide array binding signal intensity,AgSla1-D3,3.75
same,SPOT peptide array binding signal intensity,CaAbp1-D1,272
same,SPOT peptide array binding signal intensity,CaAbp1-D2,220
same,SPOT peptide array binding signal intensity,CaBbc1,338
same,SPOT peptide array binding signal intensity,CaBem1-D1,79
same,SPOT peptide array binding signal intensity,CaBzz1-D1,78
same,SPOT peptide array binding signal intensity,CaBzz1-D2,104
same,SPOT peptide array binding signal intensity,CaCyk3,16.5
same,SPOT peptide array binding signal intensity,CaFus1,298
same,SPOT peptide array binding signal intensity,CaHof1,≤ 0
same,SPOT peptide array binding signal intensity,CaHse1,10
same,SPOT peptide array binding signal intensity,CaLsb1,0.5
same,SPOT peptide array binding signal intensity,CaLsb4,89.5
same,SPOT peptide array binding signal intensity,CaMyo5,3.5
YRRKSIPFAPHQITA,SPOT peptide array binding signal intensity,SpBzz1-D2,0.5
same,SPOT peptide array binding signal intensity,SpCyk3,≤ 0
same,SPOT peptide array binding signal intensity,SpHof1,25.8
same,SPOT peptide array binding signal intensity,SpHof1-2,1.5
same,SPOT peptide array binding signal intensity,SpHof1-3,106
same,SPOT peptide array binding signal intensity,SpHse1,88.2
same,SPOT peptide array binding signal intensity,SpLsb1,4.5
same,SPOT peptide array binding signal intensity,SpLsb4,48
same,SPOT peptide array binding signal intensity,SpMyo1,5.5
same,SPOT peptide array binding signal intensity,SpNbp2,64
same,SPOT peptide array binding signal intensity,SpPex13,19
same,SPOT peptide array binding signal intensity,SpRvs167,6.33
same,SPOT peptide array binding signal intensity,SpSla1-D1-D2,≤ 0
same,SPOT peptide array binding signal intensity,SpSla1-D3,11
